Measurements: PubChem BioAssay (Tox21)
Records with an inconclusive call do not appear. Unmarked numbers belong to inactive results. Activity calls are given as the source filed them. Calls follow the shape of the dose curve; as a rule, active = well fitted inhibition curve with a large enough effect in the repeat runs; inconclusive = weak or mixed curves; inactive = no such curve, though single readings can be large or run the other way.

These molecules were tested against Cytochrome P450 2C19 (Homo sapiens) (UniProt P33261) (assay: Cytochrome P450 Family 2 Subfamily C Member 19 (CYP2C19) small molecule antagonists: luciferase reporter qHTS assay (AID 1671197; also: nearly all actives have a fitted effect of over 65% in size)). Conditions: P450-Glo CYP2C19 enzyme, luciferin luminescence, 1 h; series mostly up to 115 µM; activity change, negative = inhibition: at the top concentration.
Chain of Cytochrome P450 2C19 (Homo sapiens) (P33261 whole entry, looked up): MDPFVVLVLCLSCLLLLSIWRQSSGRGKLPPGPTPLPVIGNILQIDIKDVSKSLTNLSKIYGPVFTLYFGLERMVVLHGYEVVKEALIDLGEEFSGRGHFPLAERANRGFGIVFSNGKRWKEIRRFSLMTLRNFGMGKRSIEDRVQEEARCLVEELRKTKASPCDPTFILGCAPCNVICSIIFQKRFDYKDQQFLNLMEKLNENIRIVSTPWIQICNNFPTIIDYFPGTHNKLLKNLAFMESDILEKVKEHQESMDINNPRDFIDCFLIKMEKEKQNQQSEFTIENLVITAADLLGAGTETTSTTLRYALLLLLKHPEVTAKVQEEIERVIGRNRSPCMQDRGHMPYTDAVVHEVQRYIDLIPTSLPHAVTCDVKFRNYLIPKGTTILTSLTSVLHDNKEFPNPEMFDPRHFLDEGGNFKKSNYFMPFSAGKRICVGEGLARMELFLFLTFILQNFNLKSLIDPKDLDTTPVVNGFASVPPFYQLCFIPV
Text: National Center for Advancing Translational Sciences [NCATS]
U.S. Environmental Protection Agency [EPA]
National Institutes of Environmental Health Sciences [NIEHS]
National Toxicology Program [NTP]
U.S. Food and Drug Administration [FDA]
Cytochrome P450 (CYP) enzymes are membrane-bound hemeproteins that play a key role in metabolism of drugs and xenobiotics. Evaluation of the effect of chemicals on CYP isozymes is useful to minimize the adverse drug reactions and toxicities in drug development process. Tox21 chemicals were tested for their effect on CYP enzyme activities by using P450-Glo (TM) screening systems (Promega Corporation, Madison, WI). These systems provide a luminescent method containing proluciferin substrates and are converted to luciferin products by CYP isozymes. The luciferin products formed are detected with a luciferin detection reagent, and the amount of light produced is proportional to CYP activity. P450-Glo (TM) CYP2C19 screening system (Catalog. No. V9880) was used to detect the compounds that interfere in CYP2C19 activity. The positive control compound used for CYP2C19 assay is ketoconazole (Sigma-Aldrich, St. Louis, MO).
Tox21 Assay Protocol Summary:
Two ul of enzyme-substrate mix was dispensed into medium binding white/solid 1536-well plates (Greiner Bio-One North America Inc., Monroe, NC) using a BioRaptr Flying Reagent Dispenser (FRD, Beckman Coulter, Brea, CA). Compounds dissolved in DMSO and positive control (ketoconazole) were transferred to the assay plates at 23 nl using a Pintool station (Wako, San Diego, CA). The assay plates were incubated at room temperature for 10 min. Then 2 ul of NADPH regeneration solution was added to each well of the assay plates using an FRD and incubated at 37C for 1 h. The reaction was stopped by adding 4 ul of detection reagent using an FRD and after 20 min incubation at room temperature the luminescence signal was measured using a ViewLux plate reader (Perkin Elmer, Shelton, CT). Data were expressed as relative luminescence units.
% is scaled to controls: 0 for no effect and ±100 for the full control effect; potency is read from the fitted curve at half-maximal effect.

SMILES	activity change, negative = inhibition	Potency
CCOC(=O)C(C)(C)C	-8.94%	
O=C1OC(=O)c2ccccc21	0.538%	
O=P(O)(O)OCC(O)CO (stereo not given)	28.5% [at 52.9 µM]	
COc1cc2c3cc1Oc1cc(ccc1O)C[C@@H]1c4c(cc(OC)c(O)c4Oc4ccc(cc4)C[C@@H]3N(C)CC2)CC[N+]1(C)C	21.5% [at 52.9 µM]	
CC(C)=CC(C)(C)C	-16.2%	
O=S1(=O)CCCC1	5.14%	
CC(=O)c1ccc2c(c1)CCCC2		79.6 µM (active)
Cc1cccc(Nc2ccncc2S(=O)(=O)NC(=O)NC(C)C)c1	-13.4% [at 52.9 µM]	
Cc1oc(=O)oc1CN1CCN(c2cc3c(cc2F)c(=O)c(C(=O)O)c2n3C(C)S2)CC1 (stereo not given)	-9.05% [at 52.9 µM]	
C=C[C@@H](C)CCC=C(C)C	7.26%	
Nc1c(NC/C=C\COc2cc(CN3CCCCC3)ccn2)c(=O)c1=O	-27.3% [at 23.6 µM]	
COc1ccc(/C=N/NC(=O)c2ccncc2)cc1OC		34.7 µM (active)
CC(=O)OCC(=O)[C@@]1(O)[C@H](OC(C)=O)C[C@H]2[C@@H]3CCC4=CC(=O)C=C[C@]4(C)[C@@]3(F)[C@@H](O)C[C@@]21C	10.6% [at 52.9 µM]	
CC1=CC[C@H](CC=O)C1(C)C	-21%	
Cc1nc2n(c(=O)c1CCN1CCC(C(=O)c3ccc(F)cc3)CC1)CCS2	10.5% [at 52.9 µM]	
O=C(CN1CCN(Cc2ccc3c(c2)OCO3)CC1)N1c2ccccc2Sc2ccccc21		34.7 µM (active)
CCCCC(=O)N(C)C	8.98%	
CCN(CC)C(=O)C1CN2CCc3cc(OC)c(OC)cc3C2CC1OC(C)=O (stereo not given)	18.7% [at 52.9 µM]	
CCCCCC1CCCC(=O)O1 (stereo not given)		79.6 µM (active)
CC(Cl)COP(=O)(OCC(C)Cl)OCC(C)Cl (stereo not given)		19.9 µM (active)

SMILES	activity change, negative = inhibition	Potency
CCCCC(C)C(=O)O (stereo not given)		39.9 µM (active)
NC(Cc1c[nH]c2ccccc12)C(=O)O (stereo not given)		24.7 µM (active)
C=C[Si](C)(C)O[Si](C)(C)C=C	-15.1%	
CC(C)CCCCCCOC(=O)C1CCCCC1C(=O)OCCCCCCC(C)C (stereo not given)	5.73%	
CCC1Nc2cc(Cl)c(S(N)(=O)=O)cc2S(=O)(=O)N1 (stereo not given)	13.7% [at 52.9 µM]	
CC(C)CCC(=O)CCC(C)C	-0.522%	
O=c1[nH]c(=O)c2ccccc2o1	-10.6% [at 52.9 µM]	
CNC(=O)C(c1ccccc1)c1ccccc1		20 µM (active)
CC(=O)OCCCc1ccccc1	7.15%	
CCc1nccnc1C	21.7%	
CCCOC(=O)CCCCC(=O)OCCC		20 µM (active)
CCOC(=O)CC(CC(=O)OCC)(OC(C)=O)C(=O)OCC		12.6 µM (active)
CCC(=O)c1ccc(O)cc1	12.9% [at 52.9 µM]	
CCCCCCCC/C=C\CCCCCCCC(=O)OC[C@@H](O)[C@H]1OC[C@H](O)[C@H]1O	-19%	
CC(C)COC(=O)COc1ccc(Cl)cc1Cl		56.3 µM (active)
CC(C)(c1ccc(Oc2ccc3c(c2)C(=O)OC3=O)cc1)c1ccc(Oc2ccc3c(c2)C(=O)OC3=O)cc1	0.511%	
O=C(O)CCNC(=O)c1ccccc1	17% [at 52.9 µM]	
OC[C@@H](O)[C@H](O)[C@@H](O)[C@@H](O)CO		44.8 µM (active)
CCCCCCCCCCCCCC(=O)OC	17%	
CC(=O)OC(C(=O)c1ccccc1)c1ccccc1 (stereo not given)		8.98 µM (active)
